Out of some 52,000 compounds screened, about 4,300 (8.3%) were called active. This is one part of a sample in which actives are shown more often than they occur. Unmarked numbers belong to inactive results. No stated cut-off is given here; in the data, active means survival mostly below about 52% (no sharp cut-off); inactive means mostly above about 56%.

The test relates to DeltatarO mutant. The test is described as follows: growth inhibition of S. aureus wild type versus tarO mutant, primary screen, teichoic acid synthesis inhibitors, RN4220, OD600 (AID 463173). The note with it: OD600, 18 h, hits give low values, screened at 18.75 µg/mL (by protocol).
In the case of `CC(C)(C)OC(=O)N1CCC(c2c(C(=O)NCc3ccco3)cnn2-c2ccccc2Cl)CC1`, the survival is 76%. Under `C/C(Cc1ccccc1)=N\NC(=O)c1cc(C(C)(C)C)[nH]n1` stands 101%. Turning to `O=C(NC(=O)c1ccc(F)cc1)Nc1ccc(-c2cc(C(F)(F)F)nn2-c2ccccc2)cc1`, the survival was 61%. Next, `COc1ccc(-c2nc3ccccc3o2)cc1NC(=O)COc1ccc(C(C)(C)C)cc1`: 4% (active); `O=C(Cn1nc(-c2ccccc2)ccc1=O)NCC1COCCO1` (configuration not stated): 92%; `Cc1ccc(C2CCN(C(=O)c3cnn(-c4ccc(C)c(C)c4)c3C3CCN(C(=O)OC(C)(C)C)CC3)C2)cc1` (configuration not stated): 90%. Under `Cc1cc(C)cc(NC(=O)C2CCN(S(=O)(=O)c3cccc(-c4noc(C)n4)c3)CC2)c1` stands -5% (active); under `COc1cccc(N2CC(NC(=O)COc3ccc4ccccc4c3)CC2=O)c1` (configuration not stated), 107%; under `CCOc1ccc(-n2nc(CO)c(C(=O)NCCCc3ccccc3)n2)cc1`, 89%. For the compound `Cc1oc(-c2cccc(Cl)c2)nc1CN1CCCC(C(=O)NCc2ccc(Cl)cc2)C1` (configuration not stated), the survival is -1% (active). In the case of `CCCSc1nnc2c(n1)OC(CC)N(C(C)=O)c1ccccc1-2` (configuration not stated), the survival was 62%.

`CCc1cccc(C)c1NC(=O)C1CCN(c2nn3c(=O)cc(C)nc3s2)CC1`: the survival is 119%. Take `Cc1ccc(CNC(=O)C2COc3ccccc3C2)cc1` (configuration not stated): the survival was 117%. Under `COC(=O)c1ccc(CSc2nc3c([nH]c4ccccc43)c(=O)n2-c2cc(C)cc(C)c2)o1` stands 8% (active). For `Cc1ccc2[nH]c(=O)c3cc(C(=O)NCCc4ccc(Cl)cc4)sc3c2c1`, the survival is 74%. As to `Cc1cc(C)cc(NS(=O)(=O)c2ccc3[nH]cc(C(=O)N4CCCCCC4)c(=O)c3c2)c1`, the survival is 85%. With `CCCSc1nnc2c(n1)OC(c1sccc1C)Nc1ccccc1-2` (configuration not stated), the survival was 79%. Under `CC(C)Oc1ccccc1NC(=O)CSc1nccn1C` stands 60%. Under `CCOc1ccc(CCNC(=O)c2cn(C)c3ccc(S(=O)(=O)N4CCOCC4)cc3c2=O)cc1OCC` stands 56% (active); under `CSc1nc(Nc2ccc(F)cc2)cc(-c2ccccc2)n1`, -5% (active). For `CC(C(=O)NCc1ccco1)N1CCN(C)CC1` (configuration not stated), the survival was 95%. Under `Cc1noc(-c2ccccc2OCC(=O)Nc2cccc([N+](=O)[O-])c2)n1` stands 60%; under `CCOC(=O)c1ccc(NC(=O)c2cn(-c3ccccc3)nc2-c2ccc(C)cc2)cc1`, 57%. Consider `Cc1ccc2c(c1)sc1nc(=O)n(-c3ccc(Cl)c(Cl)c3)c(=O)n12`, for which the survival is -6% (active). Next, `COC(=O)c1ccc(NS(=O)(=O)c2ccc3c(c2)n(C)c(=O)c(=O)n3C)cc1`: 79%; `Cc1cccc(C)c1NC(=O)c1oc2ccc3c(c2c1C)C(=O)CC(C)(C)O3`: 42% (active). In the case of `O=C1c2oc3ccc(F)cc3c(=O)c2C(c2cccc([N+](=O)[O-])c2)N1CCCN1CCOCC1` (configuration not stated), the survival was 84%. Under `COc1ccc(Cn2ccc3nc(C)c(C(=O)Nc4ccc(OC)cc4)cc3c2=O)cc1` stands 89%; under `O=c1cc(O)c2ccccc2[nH]1`, 75%; under `Cc1ccccc1NC(=O)Cn1c(=O)n(Cc2ccc3c(c2)OCO3)c(=O)c2ccccc21`, 97%.

On to `Cc1nc2ccccc2n1CCc1nc2c3ccccc3nc(SCC(=O)Nc3ccc(Br)cc3F)n2n1`, for which the survival is 98%.

On to `N#CCCCn1c(=O)oc2ccccc21`, for which the survival is 100%. Next, `CCOC(=O)CCC(=O)Nc1nnc2n1CCS2`: 66%. Under `CCc1ccc(-c2nc(SCC(=O)NCCOC)c(-c3ccc(C)cc3)[nH]2)cc1` stands 76%; under `COC(=O)CC1Oc2ccccc2-n2cc(-c3ccc(Cl)cc3)nc21` (configuration not stated), 69%; under `Cc1ccc(-c2ccc(CCC(=O)O)n2-c2ccc(C)c(Cl)c2)cc1`, 42%. Under `O=C1c2[nH]nc(-c3ccccc3O)c2C(c2ccc(Cl)cc2)N1Cc1ccco1` (configuration not stated) stands -1% (active); under `Cc1ccc(-n2ncc3c(NCc4ccccc4)ncnc32)cc1Cl`, -4% (active); under `Cc1cc(=O)n(Cc2ccccc2)c2c1c(C)nn2-c1ccccc1`, 89%. As to `COc1ccc(/C=C\c2onc(C)c2S(=O)(=O)N2CCC(C(=O)Nc3ccc(Cl)cc3)CC2)cc1`, the survival is 65%. Next, `CC(=O)c1cccc(NC(=O)CSc2nnc3ccc(-c4ccc(Br)cc4)nn23)c1`: 75%; `COc1cc(OC)c(OC)cc1CN1CCc2nc(N3CCN(c4ccccc4F)CC3)ncc2C1`: 72%. In the case of `COc1cccc(C(=O)NCC(c2ccc(N(C)C)cc2)N2CCCC2)c1OC` (configuration not stated), the survival is 94%. Under `Cc1cc2c(=O)c(C(=O)c3ccncc3)cn(CC(=O)Nc3cccc(C)c3C)c2cc1C` stands 94%; under `Cc1cccc(NC(=O)CSc2nc3ccccc3nc2N2CCCCC2)c1C`, 75%. Next, `CC1CCN(c2oc(-c3ccc(COc4ccc(Cl)cc4)o3)nc2C#N)CC1`: 81%; `COc1ccc(S(=O)(=O)NCCSc2nnnn2-c2ccccc2)cc1OC`: 127%; `CCOC(=O)c1c(C)oc2ccc(N(C(=O)c3ccncc3)S(=O)(=O)c3ccc(F)cc3C)cc12`: 79%. Next, `COc1ccc(CCNS(=O)(=O)c2cc(-c3onc(C)c3C)ccc2OC)cc1OC`: -1% (active); `COc1ccc(CNC(=O)CSCc2nc(-c3ccccc3F)oc2C)cc1`: 67%; `CCOC(=O)C1CCN(S(=O)(=O)c2cc3c4c(c2)C(C)C(=O)N4CCC3)CC1` (configuration not stated): 98%.

In the case of `Cc1ccc2c(=O)cc(C(=O)Nc3ccc(S(=O)(=O)N(C)Cc4ccccc4)cc3)oc2c1C`, the survival is 92%.

For `CC(C)C(c1nnnn1C1CCCC1)N1CCN(C(=O)c2ccco2)CC1` (configuration not stated), the survival is 86%. With `N#Cc1ccccc1NC(=O)CSc1ncn[nH]1`, the survival was 164%. `CN(C)S(=O)(=O)N(CC(=O)NCCSCc1cccc(Cl)c1)c1ccccc1`: the survival was 57%. Next, `O=C(NCCc1ccccc1)C(=O)NCC(c1cccnc1)N1CCN(c2ccccc2)CC1` (configuration not stated): 51%. Next, `Cc1ccc(CNC(=O)CSc2nc3ccsc3c(=O)n2-c2ccc(C(=O)O)cc2)cc1`: 95%. Under `O=C(Nc1ccc(F)c(Cl)c1)C1CCCN(S(=O)(=O)c2cccc3nsnc23)C1` (configuration not stated) stands 67%; under `CC(C)Nc1c(-c2ccccc2)nc2ccccn12`, 105%.

Take `CCC(Sc1nc2nccnc2c(=O)n1Cc1ccc(C)cc1)C(=O)NC1CCCCC1` (configuration not stated): the survival is 39% (active).

Turning to `O=C(Nc1ccccc1F)c1nc(S(=O)(=O)Cc2ccccc2F)ncc1Cl`, the survival is -4% (active). Take `Cc1ccc(CNC(=O)CSC2=Nc3ccccc3C3=NC(C)C(=O)N23)cc1` (configuration not stated): the survival was 71%.

With `CCC(Cn1nnc2ccccc2c1=O)NC(=O)Nc1cc(Cl)ccc1OC` (configuration not stated), the survival is 71%.

As to `COc1ccc2nc(NC(=O)c3ccc(S(=O)(=O)N4CCC(C)CC4)cc3)sc2c1`, the survival was 91%. For `CCOc1ccc2c(c1)c(=O)c(C(=O)c1ccccc1)cn2Cc1ccccc1F`, the survival was 83%. As to `Cc1ccc(-n2nc(C)c3c(C(=O)Nc4ccc(Br)c(C)c4)cc(C)nc32)cc1`, the survival was 101%. In the case of `COCCCNC(=O)c1[nH]c2ccccc2c1Sc1ccc(C)cc1`, the survival was 69%.

As to `Cc1noc(-c2ccc(-c3noc(-c4ccc(Cl)cc4)n3)cc2)n1`, the survival is 66%. Under `COc1ccc(NC(=O)CSc2oc(-c3cccs3)nc2S(=O)(=O)c2ccc(Br)cc2)c(OC)c1` stands 57%; under `CCCn1c(-c2cccc(Br)c2)nc2ccccc21`, -4% (active); under `Cc1ccc2nc(-c3cccc(Cl)c3)c(Nc3ccc4c(c3)OCO4)n2c1`, 75%. Next, `Cc1cccc(C(=O)NCC(c2cccs2)S(=O)(=O)c2cccs2)c1` (configuration not stated): 81%. Next, `COC(=O)c1ccc(-n2c(CCC(=O)O)ccc2-c2ccc(C)cc2)cc1`: 49%; `Cc1[nH]c2ccccc2c1C1N2CC3(C)CN1CC(C)(C2)C3=O` (configuration not stated): 77%.

For `Cc1cccc(CC(=O)NCCc2sc3nc(-c4ccc(F)cc4)nn3c2C)c1`, the survival was 91%. For `CCC(=O)N1CCc2cc(S(=O)(=O)NC(Cc3ccccc3)C(=O)NCc3ccccc3)ccc21` (configuration not stated), the survival was 65%. Next, `Cc1oc2cc3oc(=O)c(CCC(=O)NCCc4ccccc4F)c(C)c3cc2c1C`: 94%; `COCCCNC(=O)c1ccc2c(c1)N(Cc1ccccc1F)C(=O)c1ccccc1S2=O` (configuration not stated): 83%. Next, `COc1cc(C=Nc2ccc3[nH]c(=O)[nH]c3c2)ccc1OC(C)=O`: 85%; `COc1ccccc1NC(=O)c1c(NC(=O)c2cccs2)sc2c1CCC(C(C)(C)C)C2` (configuration not stated): 139%; `C=CCNC(=S)N1CCC(C(=O)c2ccc(C)cc2)CC1`: 103%. Under `O=C(CCC(=O)N1CCSc2ccccc21)NCc1ccccc1Cl` stands 70%; under `COc1ccccc1NC(=O)c1ccc(CN2C(=O)C(C)=C(c3ccc(C)c(C)c3)S2(=O)=O)cc1`, 83%; under `COc1cccc(CNC(=O)c2nnn(CC(=O)Nc3cc(Cl)ccc3C)c2N)c1`, 25% (active). Turning to `Cc1ccc2nc(-c3ccc(Cl)c(NC(=O)COc4ccc(C(C)C)cc4)c3)oc2c1`, the survival was 42% (active). Next, `CNC(=O)c1c(NC(=O)c2nc(SCc3ccc(C)cc3)ncc2Cl)sc2c1CCCC2`: 37% (active); `CCOC(=O)c1c(S(=O)(=O)N2CCCC(C(=O)NCc3cccc(OC)c3)C2)c(C)n(C)c1C` (configuration not stated): 117%; `Cc1ccc(NC(=O)Cn2c(=O)n(Cc3ccc(C(=O)NCc4ccc5c(c4)OCO5)cc3)c(=O)c3ccccc32)cc1`: 102%. Next, `CCOC(=O)c1cc2c(=O)n3ccccc3nc2n(CC2CCCO2)c1=NC(=O)c1ccccc1F` (configuration not stated): 44% (active); `O=C(Cn1c(=O)c2cc(Cl)ccc2n2nncc12)Nc1ccccc1`: 75%; `CCCn1c(=O)c2sccc2n2c(CCCC(=O)NC3CCC(C)CC3)nnc12` (configuration not stated): 100%. On to `CCOc1cc(C(=O)Nc2ccc(-c3nc4ncccc4o3)cc2C)cc(OCC)c1OCC`, for which the survival was 52% (active).

For the origin of these results see PubChem BioAssay AID463173 (ICCB-Longwood Screening Facility, Harvard Medical School, 2010).
